Experiment [1] in a line: qHTS RealTime-Glo MT Cell Viability Assay in HepG2 cells - 40 hour (AID 1224870). Further: nearly all actives have a fitted effect of over 50% in size. Further: potency means the concentration at half of the fitted maximal effect. A digest of the protocol: (§1)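 Real-time viability: cells seeded at 600 per well together with NanoLuc and cell-permeant prosubstrate, compounds added after 5 h incubation. Luminescence tracked at 0, 8, 16, 24, 32 and 40 h of exposure.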
A short description of experiment [2]: A CellTox Green Cytotoxicity Assay to monitor cytotoxicity in HEK293 cells - 40 hour (AID 1224871). Further: nearly all actives have a fitted effect of over 45% in size. A digest of the protocol: (§2)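 Fluorescence intensity, read at 0, 8, 16, 24, 32 and 40 h of compound treatment, reflected dye binding to DNA of dead HEK293 cells; compounds (23 nL, DMSO) were added 5 h after plating cells with reagent.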
The nature of experiment [3]: qHTS RealTime-Glo MT Cell Viability Assay in HEK293 cells - 16 hour (AID 1224872). Further: nearly all actives have a fitted effect of over 50% in size. Further: potency means the concentration at half of the fitted maximal effect. In a few lines:
(§3)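 Homogeneous bioluminescent viability format in HEK293 cells (600 cells/well). Following 5 h at 37 C/5% CO2, 23 nL compound was pintooled; the signal was measured repeatedly during 40 h incubation.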

A short description of experiment [4]: qHTS RealTime-Glo MT Cell Viability Assay in HepG2 cells - 8 hour (AID 1224873). Further: nearly all actives have a fitted effect of over 55% in size. A digest of the protocol: as §1
A general note: Quantitative high-throughput screening tests each substance at several concentrations.

Experiment [5] is described as follows: qHTS RealTime-Glo MT Cell Viability Assay in HEK293 cells - 40 hour (AID 1224874). Further: nearly all actives have a fitted effect of over 50% in size. Further: potency means the concentration at half of the fitted maximal effect. Particulars: RealTime-Glo luminescence; max response: hits give low values. A digest of the protocol:
(§4)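 Viable HEK293 cells reduce a cell-permeant prosubstrate; the product diffuses out and is consumed by NanoLuc in the medium to give light. Compounds went in after a 5 h incubation and plates were read over the treatment course.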

A short description of experiment [6]: A CellTox Green Cytotoxicity Assay to monitor cytotoxicity in HepG2 cells - 16 hour (AID 1224876). Further: nearly all actives have a fitted effect of over 45% in size. In a few lines: (§5)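 Using 1536-well format, dye-containing HepG2 suspension was seeded, allowed 5 h at 37 C/5% CO2, dosed by pintool with compounds, positive and negative controls, and imaged for fluorescence across 40 h.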
Experiment [7] is described as follows: qHTS RealTime-Glo MT Cell Viability Assay in HepG2 cells - 32 hour (AID 1224877). Further: nearly all actives have a fitted effect of over 55% in size. A digest of the protocol: (§6)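 Cell number in HepG2 cultures estimated from NanoLuc luminescence generated by metabolic reduction of a prosubstrate by living cells. The homogeneous, nonlytic format allowed repeated reads at 0, 8, 16, 24, 32 and 40 h of compound exposure.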
Experiment [8] can be described thus: A CellTox Green Cytotoxicity Assay to monitor cytotoxicity in HepG2 cells - 24 hour (AID 1224878). Further: nearly all actives have a fitted effect of over 45% in size. In a few lines: as §5
Experiment [9] can be described thus: A CellTox Green Cytotoxicity Assay to monitor cytotoxicity in HepG2 cells - 40 hour (AID 1224879). Further: nearly all actives have a fitted effect of over 40% in size. In a few lines: as §5
Experiment [10] is described as follows: qHTS RealTime-Glo MT Cell Viability Assay in HEK293 cells - 0 hour (AID 1224880). Further: top concentration of the series differs between compounds; nearly all actives have a fitted effect of over 45% in size. In a few lines: as §4
Experiment [11] is described as follows: A CellTox Green Cytotoxicity Assay to monitor cytotoxicity in HEK293 cells - 32 hour (AID 1224881). Further: nearly all actives have a fitted effect of over 40% in size. In a few lines: as §2
Experiment [12] in a line: A CellTox Green Cytotoxicity Assay to monitor cytotoxicity in HepG2 cells - 0 hour (AID 1224882). Further: nearly all actives have a fitted effect of over 35% in size. In a few lines: as §5
Experiment [13] in a line: A CellTox Green Cytotoxicity Assay to monitor cytotoxicity in HepG2 cells - 32 hour (AID 1224883). Further: nearly all actives have a fitted effect of over 50% in size. In a few lines:
as §5

The nature of experiment [14]: A CellTox Green Cytotoxicity Assay to monitor cytotoxicity in HEK293 cells - 8 hour (AID 1224884). Further: nearly all actives have a fitted effect of over 35% in size. In a few lines: as §2
Experiment [15] in a line: qHTS RealTime-Glo MT Cell Viability Assay in HepG2 cells - 16 hour (AID 1224885). Further: nearly all actives have a fitted effect of over 50% in size. A digest of the protocol:
as §6

The nature of experiment [16]: qHTS RealTime-Glo MT Cell Viability Assay in HEK293 cells - 24 hour (AID 1224886). Further: nearly all actives have a fitted effect of over 50% in size. Further: potency means the concentration at half of the fitted maximal effect. A digest of the protocol: as §3
Experiment [17] in a line: qHTS RealTime-Glo MT Cell Viability Assay in HEK293 cells - 8 hour (AID 1224887). Further: nearly all actives have a fitted effect of over 50% in size. Further: potency means the concentration at half of the fitted maximal effect. A digest of the protocol: as §4
The nature of experiment [18]: A CellTox Green Cytotoxicity Assay to monitor cytotoxicity in HEK293 cells - 16 hour (AID 1224888). Further: nearly all actives have a fitted effect of over 35% in size. A digest of the protocol:
as §2

A short description of experiment [19]: qHTS RealTime-Glo MT Cell Viability Assay in HepG2 cells - 0 hour (AID 1224889). Further: nearly all actives have a fitted effect of over 50% in size. A digest of the protocol: as §6
A short description of experiment [20]: A CellTox Green Cytotoxicity Assay to monitor cytotoxicity in HEK293 cells - 24 hour (AID 1224875). In a few lines: as §2

A number with no mark means an inactive call. Records with an inconclusive call do not appear. The source made the active and inactive calls. The call rests on the fitted dose curve; in most records, active means well fitted curve in the direction sought with a large enough effect in the repeat runs; inconclusive means weak or mixed curves; inactive means no such curve, though single readings can be large; an effect the other way counts as inactive or inconclusive.

In PubChem BioAssay (Tox21) one finds Potency, outcome and max response data, which are given here for 10 compounds.
On the % scale 0 is the no-effect control and ±100 the full control effect.

On to `C#CC(C)(O)CC(C)C` (stereo not given), for which the Potency result in [1], in [2], in [3], in experiment [6], in experiment [7] and in experiment [8] was “inactive” throughout. Further, the Potency entry in experiment [9], in experiment [11], in experiment [12], in [13], in experiment [14] and in experiment [16] was “inactive” throughout. Further, the Potency entry in experiment [17], in [18] and in experiment [19] was “inactive” each time. Besides, the result in experiment [4], in experiment [10] and in experiment [15] was inactive. Moreover, in [5], the max response was 22.3%.

For the compound `NC1CCN(c2cccc(Cl)n2)CC1`, the Potency entry in experiment [1], in experiment [2], in experiment [3], in [6], in experiment [7] and in experiment [8] was “inactive” throughout. In addition, the Potency result in experiment [9], in experiment [11], in experiment [12], in [13], in experiment [14] and in [16] was “inactive” each time. Further, the Potency entry in experiment [17], in [18] and in experiment [19] was “inactive” each time. The outcome in experiment [4], in experiment [10] and in experiment [15] was inactive. Further, in [5], the max response is -1.03%.

For the compound `COCc1ccc(COC)cc1`, the Potency entry in [1], in experiment [2], in experiment [3], in experiment [6], in experiment [7] and in experiment [8] was “inactive” throughout. The Potency entry in [9], in [11], in experiment [12], in experiment [13], in [14] and in [16] was “inactive” throughout. Besides, the Potency entry in experiment [17] and in experiment [19] was “inactive” each time. For the same compound, the compound was classed as inactive in experiment [4], in [10] and in experiment [15]. Besides, the max response in experiment [5] was 4.98%.

In the case of `COc1ccc(NC(C)=O)cc1`, the Potency result in experiment [1], in experiment [2], in [3], in experiment [20], in experiment [6] and in experiment [7] was “inactive” in each case. Moreover, the Potency result in experiment [8], in experiment [9], in experiment [11], in experiment [12], in [13] and in experiment [14] was “inactive” each time. Also, the Potency result in [16], in [17], in experiment [18] and in experiment [19] was “inactive” throughout. In addition, in [5], the max response is -7.34%. Also, the outcome in experiment [10] and in experiment [15] was inactive.

Regarding `COCCOC(=O)CC#N`, the Potency entry in experiment [1], in [2], in experiment [3], in experiment [20], in experiment [6] and in experiment [7] was “inactive” each time. In addition, the Potency entry in experiment [8], in experiment [9], in experiment [11], in experiment [12], in experiment [13] and in experiment [14] was “inactive” in each case. The Potency result in experiment [16], in [17] and in [19] was “inactive” throughout. The compound was called inactive in experiment [4], in [10] and in experiment [15].

Take `Cc1cc(C)cc(OCC2CNC(=O)O2)c1` (stereo not given): the Potency entry in [1], in [2], in [3], in experiment [20], in [6] and in [7] was “inactive” in each case. Also, the Potency result in experiment [8], in experiment [9], in experiment [11], in [12], in experiment [13] and in [14] was “inactive” in each case. In addition, the Potency result in [16], in experiment [17], in experiment [18] and in [19] was “inactive” each time. For the same compound, in experiment [4], the compound was called inactive.

With `CCC(=O)c1cccc(Cl)c1`, the Potency entry in experiment [1], in [2], in [3], in [6], in [7] and in [8] was “inactive” each time. The Potency entry in experiment [9], in [11], in [12], in experiment [13], in experiment [14] and in experiment [16] was “inactive” each time. Also, the Potency result in [17], in experiment [18] and in experiment [19] was “inactive” each time. Moreover, the call in [4], in [10] and in [15] was inactive.

On to `CSc1nc(NC2CC2)nc(NC(C)(C)C)n1`, for which the Potency entry in experiment [1], in [2], in experiment [20], in experiment [6], in experiment [7] and in experiment [8] was “inactive” each time. The Potency result in experiment [9], in experiment [11], in [12], in experiment [13], in experiment [14] and in experiment [18] was “inactive” in each case. Besides, the Potency result in [19] was “inactive”. Moreover, the Potency in [3] was 24.5 µM (active); in experiment [5], 24.5 µM (active); in experiment [16] it was 21.9 µM (active); in experiment [17], 19.5 µM (active). The compound was called inactive in experiment [10] and in [15].

Consider `C=CCSCC1Nc2cc(Cl)c(S(N)(=O)=O)cc2S(=O)(=O)N1` (stereo not given), for which the Potency result in [1], in experiment [2], in experiment [3], in experiment [20], in experiment [6] and in [7] was “inactive” each time. Besides, the Potency result in experiment [8], in experiment [9], in experiment [11], in [13], in experiment [14] and in [16] was “inactive” in each case. Also, the Potency result in experiment [17] and in experiment [19] was “inactive” in each case. Moreover, the compound was called inactive in experiment [4] and in [15].

As for `C[N+](C)(C)CC[N+]1(C)Cc2c(Cl)c(Cl)c(Cl)c(Cl)c2C1`, the Potency in experiment [1] was 23.9 µM (active). Further, the Potency result in experiment [2], in experiment [3], in experiment [20], in experiment [6], in experiment [8] and in experiment [9] was “inactive” each time. Moreover, the Potency result in experiment [11], in experiment [13], in experiment [14], in experiment [16], in [17] and in [18] was “inactive” in each case. Further, the Potency entry in experiment [19] is “inactive”. The compound was classed as inactive in [4], in experiment [10] and in experiment [15].
